# HEK293 viab: cell viability loss counter-screen. HEK-293-SNCA-luc viability, GF-AFC fluorescence, 24 h. Potency, µM (series often up to 57.1 µM), inactives show at the highest dose activity change, negative = cytotoxicity, usual class: cytotoxic. actives 0.12% (n = 150,000). AID 1671193;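 further: potency means the concentration at half of the fitted maximal effect; 0% = DMSO-treated cells and -100% = medium-only wells without cells; nearly all actives have a fitted effect of over 30% in size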
#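 HEK-293-SNCA-luc cells (1500/well) plated 24 h, then exposed 24 h to a dilution series; GF-AFC added 30 min at 37C, fluorescence 405/540 nm; normalised to medium-only and DMSO wells, Hill fit.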
# KDM5B inh: blocks human KDM5B histone demethylase activity; Q9UGL1; Potency, µM (top dose mostly 57.7 µM), actives largely listed as inhibitors; actives 2.6% (n = 220,000); KDM5B demethylase, FDH-coupled NADH fluorescence (FDH is formaldehyde dehydrogenase); further: potency means the concentration at half of the fitted maximal effect; 0% is about no effect; nearly all actives have a fitted effect of over 70% in size
#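 Measured: NADH fluorescence change, 30 min, RT. System: KDM5BΔAP 200 nM final, H3K4me3 peptide, α-KG, Fe(II), ascorbate, NAD⁺ plus FDH, pH 7.5 HEPES. Compounds: titrated, 10 min pre-incubation with enzyme.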
# SNCA expr inhib: inhibitors of alpha-synuclein (SNCA) gene expression; HEK-293 SNCA-luciferase knock-in, luminescence, 24 h; Potency, µM (series often up to 57.2 µM), for the others: at the highest dose activity change, negative = inhibition, actives largely listed as inhibitors; actives 0.17% (n = 140,000); AID 1671194;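 further: potency means the concentration at half of the fitted maximal effect; plate controls were DMSO cells for no effect and cell-free wells for full effect; nearly all actives have a fitted effect of over 45% in size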
# IP6K1 inh: inhibitors of human IP6K1. Q92551. IP6K1 kinase, ADP-Glo luminescence, 2 h; active compounds read low. activity change, % (series mostly up to about 58 µM). actives 0.81% (n = 140,000). AID 1645851; in the data active means activity change below about -25%; further: on the % scale 0 is the no-effect control and ±100 the full control effect
# Target sequence (Q92551 whole entry, looked up): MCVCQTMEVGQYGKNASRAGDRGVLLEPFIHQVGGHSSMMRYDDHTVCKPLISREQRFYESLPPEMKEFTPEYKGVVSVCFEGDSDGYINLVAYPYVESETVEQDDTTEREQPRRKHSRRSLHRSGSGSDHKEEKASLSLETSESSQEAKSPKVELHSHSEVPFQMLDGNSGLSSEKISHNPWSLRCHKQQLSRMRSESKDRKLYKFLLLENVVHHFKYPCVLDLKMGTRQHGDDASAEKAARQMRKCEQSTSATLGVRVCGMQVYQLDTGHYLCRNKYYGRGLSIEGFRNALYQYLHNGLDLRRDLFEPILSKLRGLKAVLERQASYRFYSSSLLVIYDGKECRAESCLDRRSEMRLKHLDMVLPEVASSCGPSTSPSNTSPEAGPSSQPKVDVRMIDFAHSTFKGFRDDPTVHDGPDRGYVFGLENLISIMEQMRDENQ
#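 ADP-Glo luminescence measures ADP made by human IP6K1 during a 2 h RT reaction with ATP/IP6 (mix at 1.3 mM/130 uM); top library doses 57.5 and 19.1 uM final.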
# Active calls of the source: *; i = inactive; ? = inconclusive; . = not tested or not shown; ! = not confirmed by another sample; [ ] = dose if it differs, or a comment. Hits are enriched below; roughly 2.9% of the tested compounds scored in any of these assays. Unless noted, the call rests on the fitted dose curve; in most records, active means well fitted curve in the direction sought with a large enough effect; inconclusive means small, poorly fitted or top-dose-only effect, or another doubt; inactive means no such curve, though single readings can be large; an effect the other way counts as inactive or inconclusive.
SMILES,HEK293 viab,KDM5B inh,SNCA expr inhib,IP6K1 inh
Cc1noc(-c2cccn3c(CNC(=O)c4ccccc4C)nnc23)n1,6.7%,28.2µM*,2.2%,4.1
Cc1cc(C(=O)N[C@H]2CCOC[C@H]2C2CCOCC2)cc(C)n1,-0.8%,i,-21.1%,8.2
Fc1ccc(CN2CCCC3(CCN(c4cnccn4)C3)C2)cc1F (centres undefined),3.1%,28.2µM*,-12.2%,-2.4
O=C(NCc1cccc(C(F)(F)F)c1)C1CCCN(Cc2cccc(-c3ccc(F)cc3F)c2)C1 (centres undefined),-12.0%,.,?,-5.2
O=C(NCc1ccc(F)c(F)c1)c1ccc2nnc(Cc3ccc(Cl)cc3)n2c1,-23.2%,.,-11.0%,-11.0
COc1cccc(-c2c(C(=O)NCc3ccccn3)nc3sccn23)c1,-3.0%,.,-27.3%,-0.2
CNC(=O)c1cc(-c2cccc(NC(C)=O)c2)cc2c1OCCN2Cc1cccnc1,-8.4%[87.6 µM],?,79.1%[87.6 µM],5.1
COC[C@@H]1CN(c2ncccn2)C[C@H]1C(=O)N(C)Cc1cn(C)nc1C,-3.2%,14.1µM*,-4.0%,6.6
O=C(NCc1ccc(F)cc1)c1ccc2nnc(-c3ccc(Cl)cc3)n2c1,-2.7%,.,19.4%,8.4
Cc1ccc(C(=O)N2CCN(c3ccc4nnc(-c5ccccc5)n4n3)CC2)cc1,.,.,.,4.1
CCOC(=O)[C@@H]1CN(C(=O)c2ccccc2OC(F)(F)F)[C@H]2c3cccc(F)c3O[C@@H]12,.,.,.,10.1
COc1ccc(C(C)=O)c(OCc2ccc(C#N)cc2)c1,.,i,.,.
O=C(c1cccnc1)N1CCN(c2nnc3ccc(Cl)cn23)CC1,4.4%,15.8µM*,-3.1%,6.6
CN(Cc1ccsc1)C(=O)CCc1ccccc1,.,i,.,.
COC(=O)[C@@H]1Cc2c([nH]c3ccccc23)[C@H]2C[C@@H](NCCO)C[C@@H](c3ccccc3F)N21,?,28.2µM*,?,-6.7
O=C(c1cc(F)ccc1F)N1CCC(OCCOc2ccc(F)cc2)CC1,-10.1%,.,-15.1%,16.4
CCCNC(=O)N1CC[C@@H](CC(=O)O)[C@@H](CC2=NCCc3ccc(OC)cc32)C1,-8.2%[87.6 µM],39.8µM*,13.3%[87.6 µM],24.9
Cc1ccc2nc(Cl)c3cc(C(=O)NC4CCCc5ccccc54)sc3c2c1 (centres undefined),.,i,.,.
COc1cccc(Nc2ncc(-c3ccccc3)c3c2OCC3)c1,4.1%[87.6 µM],20µM*,164.0%[87.6 µM],8.3
O=C(c1cccs1)N1CCCCCCC1,.,i,.,.
CN(C)CC(O)c1cc2n(n1)CCCN(C(=O)c1cccn1C1CC1)C2 (centres undefined),2.1%,i,-30.7%,17.0
Cc1ccc2nc(C3CCN(Cc4ccc(C#N)cc4)CC3)[nH]c(=O)c2c1,1.1%,79.4µM*!,-15.1%,10.6
CCOc1cc2c(cn1)NCCN(Cc1ccccc1O)C2,-3.5%[87.6 µM],35.5µM*,29.0%[87.6 µM],-16.8
COc1ccc(-c2ccnc3nc(CCc4ccc(OC)c(OC)c4)nn23)cc1,-5.6%,25.1µM*,4.9%,-11.0
Cc1noc(C)c1CN1CCc2nc(C(=O)Nc3ccccc3)oc2CC1,2.5%[87.6 µM],?,68.8%[87.6 µM],-3.5
SMILES,HEK293 viab,KDM5B inh,SNCA expr inhib,IP6K1 inh
Cc1ccccc1-c1onc(C)c1C(=O)NCc1cc(F)cc(F)c1,-1.3%,i,-8.7%,1.9
COc1ccccc1-c1ccc(CN2CCCCC2C(=O)NCC(F)F)cc1 (centres undefined),.,.,.,17.9
O=C(NCCCc1ccccc1)c1ccc2nc(-c3ccccn3)oc2c1,6.1%,.,9.3%,-5.0
N#Cc1cccc(-c2cn3c(n2)N(C(=O)c2cnccn2)CCC3)c1,1.4%,?,36.8%,8.1
CCN1CCN(C(=O)C2CCCN(Cc3cccnc3)CCC(=O)NCC2)CC1 (centres undefined),-12.2%,i,-14.7%,6.4
C1=C(c2nc(-c3ccncc3)cc3c2ccn3Cc2cccnc2)CCOC1,9.3%[87.6 µM],?,-10.5%[87.6 µM],-19.1
Cc1ccc2[nH]c(CN3CC[C@H]4NCCC[C@]4(CO)C3)cc(=O)c2c1,-5.8%,12.6µM*,-0.8%,7.3
CN1CC(=O)N(C2CCCNCC2)Cc2c1ncnc2N1CCN(c2ccccn2)CC1 (centres undefined),-6.4%,79.4µM*,0.5%,1.0
COCc1cc(NCCSCc2ccccc2C)ncn1,3.0%,i,14.4%,-15.9
Cn1ncc2c(C(=O)NC3CC3)cc(-c3ccc(F)cc3)nc21,-12.1%,112µM*,7.1%,-7.8
CCCC(=O)c1cc2c(cc1NC(=O)c1ccccc1F)OCCO2,-3.6%,?,14.1µM*,21.8
C/C(=N/Nc1ccc(Cl)c(Cl)c1)c1ccc(Cl)c(Cl)c1Cl,.,i,.,.
O=C(NCc1cccc(Cl)c1)c1cc2n(n1)CC(c1ccc3c(c1)OCO3)OC2 (centres undefined),8.2%,20µM*,2.9%,22.9
O=C(NCc1cccc(Cl)c1)C1CN(C2CCCCC2)C(=O)N1 (centres undefined),0.3%[12.5 µM],.,-5.6%[87.6 µM],0.9
Cc1cc(C)cc(-c2ccc(CN3CCCC(N[S+](=O)([O-])c4cccc(C(F)(F)F)c4)C3)cc2)c1 (centres undefined),-11.6%,.,?,-9.2
NC(=O)C1CCN(c2cc(-c3noc([C@@H]4CCCN4Cc4cccnc4)n3)ccn2)CC1,-4.0%[87.6 µM],39.8µM*,29.5%[87.6 µM],16.6
CC(C)NC(=O)CNC(=O)c1cc(-c2ccccc2)nc2ccccc12,.,i,.,.
CCCc1noc(-c2cccn3c(CNC(=O)c4cc(C)ccc4C)nnc23)n1,3.2%,28.2µM*,-3.3%,2.8
CN1Cc2cccn2CC1CNC(=O)Nc1cccc(F)c1 (centres undefined),-10.5%,?,-25.0%,13.4
Cc1nn(C)c(C)c1-c1ccnc(NCC2COc3ccccc3O2)n1 (centres undefined),5.9%,?,-26.1%,6.5
Cc1ccc([N+](=O)[O-])cc1S(=O)(=O)N1CCn2cccc2C1c1ccccc1 (centres undefined),6.7%,?,-8.6%,-4.7
CC(C)c1noc(-c2cccn3c(CNC(=O)Cc4ccc(F)cc4)nnc23)n1,-2.1%,14.1µM*,-9.4%,0.5
Cc1noc(C)c1-c1cc2c(cc(C)n2CCN(C)C)c(-c2cccc(O)c2)n1,-9.5%[87.6 µM],i,-8.1%[87.6 µM],-13.2
CC(C)NC(=O)N1CCNc2cnc(Nc3cccc(F)c3)nc2C1,-2.7%[87.6 µM],31.6µM*,17.1%[87.6 µM],7.6
COCC1CN(C)CC12CCN(Cc1cnn(C(C)C)c1)CC2 (centres undefined),-6.7%,?,-20.6%,-2.6
Cc1cc(C)cc(-c2ccc(CN3CCCC3C(=O)NC(C)C)cc2)c1 (centres undefined),-13.2%,.,-11.3%,-11.2
COc1ccc(-c2nc(C3CC3)nc3c2CCN(Cc2ccc(C(F)(F)F)cc2)CC3)cc1,?,50.1µM*,?,-4.8
COc1ccc2[nH]c(CNc3cc(C4CC(N)C4)nc(C)n3)cc2c1 (centres undefined),0.7%,20µM*,10.6%,-11.5
O=C(CN1CC2CC(C1)[C@H]1CCCC(=O)N1C2)NCCCN1CCc2ccccc2C1 (some centres undefined),7.4%,?,-16.7%,37.5

# Screens deposited in PubChem by National Center for Advancing Translational Sciences (NCATS).
